Data from PubChem BioAssay (Tox21).
Inconclusive results are not listed. The source made the active and inactive calls. Unless noted, the call rests on the fitted dose curve; in most records, active means well fitted curve in the direction sought with a large enough effect in the repeat runs; inconclusive means weak or mixed curves; inactive means no such curve, though single readings can be large; an effect the other way counts as inactive or inconclusive.

Experiments:
[1] = qHTS assay to identify small molecule agonists of the vitamin D receptor (VDR) signaling pathway - cell viability counter screen (AID 743224); further: nearly all actives have a fitted effect of over 50% in size; further: potency means the concentration at half of the fitted maximal effect
Procedure, shortened: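 VDR-bla cells, 4 h after plating, exposed to compounds for 16 h at 37C; viability then read in the same wells as CellTiter-Glo luminescence after 30 min at room temperature, following the bla FRET read.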

[2] = qHTS assay to identify small molecule antagonists of the vitamin D receptor (VDR) signaling pathway - cell viability counter screen (AID 743225); further: on the % scale 0 is the no-effect control and ±100 the full control effect; nearly all actives have a fitted effect of over 50% in size
Procedure, shortened: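 Compounds were pinned onto VDR-bla HEK 293T cells together with 1-alpha,25-dihydroxyvitamin D3 at 3 nM final. After 16 h at 37C and 5% CO2 plus the reporter readout, cell viability was measured by CellTiter-Glo luminescence (30 min, room temperature).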

[3] = qHTS assay to identify small molecule agonists of the NFkB signaling pathway - cell viability counter screen (AID 1159515; calls by dose curve; further: nearly all actives have a fitted effect of over 55% in size; further: potency means the concentration at half of the fitted maximal effect)
Procedure, shortened: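 NFkB-bla ME-180 cells, 2,000/well, plated overnight at 37 C; compound added for 5 hr at 37 C. Viability read in the same wells as the bla reporter, by CellTiter-Glo luminescence after 30 min at room temperature.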

[4] = qHTS assay to identify small molecule agonists of the endoplasmic reticulum stress response signaling pathway (AID 1159516; active means well fitted activation curve with a large enough effect in the signal ratio in the repeat runs, not every such curve was filed as active; the % refers to the signal ratio; further: on the % scale 0 is the no-effect control and ±100 the full control effect)
Procedure, shortened: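 CellSensor ESRE-bla HeLa cells, 1,500 per well, plated overnight, then exposed to compounds for 5 hr at 37 C. Beta-lactamase reporter read with LiveBLAzer B/G FRET substrate after 2 hr at room temperature, 405 nm excitation, 460 and 530 nm emission.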

[5] = qHTS assay to identify small molecule agonists of the endoplasmic reticulum stress response signaling pathway - cell viability counter screen (AID 1159517; calls by dose curve;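 further: HeLa cells carrying an ER stress response element beta-lactamase reporter; series mostly up to about 61 µM; on the % scale 0 is the no-effect control and ±100 the full control effect; nearly all actives have a fitted effect of over 50% in size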)
Procedure, shortened: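 HeLa cells carrying an ESRE-driven beta-lactamase reporter receive compound for 5 hr at 37 C. Cell viability is then gauged with CellTiter-Glo by luminescence, 30 min at room temperature.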

[6] = qHTS assay to identify small molecule antagonists of the retinoid-related orphan receptor gamma (ROR-gamma) signaling pathway - cell viability counter screen (AID 1159520); further: on the % scale 0 is the no-effect control and ±100 the full control effect; nearly all actives have a fitted effect of over 50% in size
Procedure, shortened: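 Cytotoxicity was read from cellular ATP (CellTiter-Glo luminescence) after 16 hr at 37 C with 1 uM doxycycline induction. The inducer was added 2 hr after compound transfer to Tet-on ROR gamma CHO cells.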

[7] = target: Nuclear receptor ROR-gamma (Homo sapiens) (UniProt P51449); assay: qHTS assay to identify small molecule antagonists of the retinoid-related orphan receptor gamma (ROR-gamma) signaling pathway (AID 1159521; further: nearly all actives have a fitted effect of over 50% in size; further: potency means the concentration at half of the fitted maximal effect)
Procedure, shortened: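 Test compounds were applied to Tet-on RORγ CHO cells 2 h ahead of doxycycline hyclate (1 uM final). Luciferase reporter activity was quantified by luminescence after 16 h at 37 C and 5% CO2.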

[8] = qHTS assay to identify small molecule agonists of the AP-1 signaling pathway (AID 1159526; calls by dose curve; further: on the % scale 0 is the no-effect control and ±100 the full control effect)
[9] = target: Retinoic acid receptor RXR-alpha (Homo sapiens) (UniProt P19793); assay: qHTS assay to identify small molecule agonists of the RXR signaling pathway (AID 1159527; calls by dose curve; further: on the % scale 0 is the no-effect control and ±100 the full control effect; nearly all actives have a fitted effect of over 35% in size)
Procedure, shortened: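 Using 9-cis retinoic acid as the reference agonist, chemicals were tested in HEK 293T cells […] for 16 hr; substrate loading lasted 2 hr at room temperature.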

[10] = qHTS assay to identify small molecule agonists of the RXR signaling pathway - cell viability counter screen (AID 1159529); further: nearly all actives have a fitted effect of over 50% in size; further: potency means the concentration at half of the fitted maximal effect
Procedure, shortened: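 Compounds dissolved in DMSO were pinned onto HEK 293T cells carrying a beta-lactamase reporter under RXR-alpha control and incubated 16 hr. Cytotoxicity was then quantified by CellTiter-Glo luminescence.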

[11] = qHTS assay to identify small molecule antagonists of the retinoid acid receptor (RAR) signaling pathway - cell viability counter screen (AID 1159551); further: on the % scale 0 is the no-effect control and ±100 the full control effect; nearly all actives have a fitted effect of over 35% in size
Procedure, shortened: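 C3RL4 RARE-luciferase cells, 1,000/well, incubated overnight, then dosed with compound plus 1 uM retinol (final). After 6 hr at 37 C, viability read by CellTiter-Glo ATP luminescence following 30 min at room temperature.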

[12] = qHTS assay to identify small molecule antagonists of the retinoic acid receptor (RAR) signaling pathway (AID 1159552)
Procedure, shortened: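 Test chemicals and DMSO controls were pin-transferred onto C3RL4 cells a day after seeding; retinol (1 uM final) followed at once. Luminescent reporter output was quantified after 6 hr of co-incubation and 30 min with detection reagent.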

[13] = qHTS assay to identify small molecule agonists of the retinoic acid receptor (RAR) signaling pathway (AID 1159553); further: potency means the concentration at half of the fitted maximal effect
Procedure, shortened: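 C3RL4 RARE-luciferase cells were seeded at 1,000/well and grown overnight at 37 C, then exposed to compounds for 6 hr at 37 C, 5% CO2. Luciferase reagent was added and luminescence was read after 30 min at room temperature.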

[14] = qHTS assay to identify small molecule agonists of the AP-1 signaling pathway - cell viability counter screen (AID 1159525; calls by dose curve; further: nearly all actives have a fitted effect of over 55% in size)
Procedure, shortened: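 Luminescent ATP readout (Cell Titer Glo, 30 min RT), normalised to DMSO and tetra n-octyl ammonium bromide controls. Cells were ME-180 AP-1-bla in 0.5% dialyzed FBS Opti-MEM, with a 5 h, 37 °C compound exposure.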

[15] = qHTS assay to identify small molecule antagonists of the estrogen related receptor (ERR) signaling pathway - cell viability counter screen (AID 1224818); further: series mostly up to about 46 µM; on the % scale 0 is the no-effect control and ±100 the full control effect
Procedure, shortened: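 ERR cells, 2,000 per well, compound added after 6 h and incubated 17.5 h at 37 C. Viability read by CellTiter-Fluor fluorescence after a further 30 min at 37 C.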

[16] = qHTS assay to identify small molecule antagonists of the estrogen related receptor signaling pathway with the pleiotropic PPARgamma coactivator (PGC) cell viability counter screen (AID 1224822; further: series mostly up to about 46 µM; on the % scale 0 is the no-effect control and ±100 the full control effect)
Procedure, shortened: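 PGC/ERR cells rested 6 h, then compound-treated 17.5 h at 37 C. CellTiter-Fluor added for 30 min at 37 C, viability measured by fluorescence intensity.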

Chain of Retinoic acid receptor RXR-alpha (Homo sapiens) (P19793 whole entry, looked up): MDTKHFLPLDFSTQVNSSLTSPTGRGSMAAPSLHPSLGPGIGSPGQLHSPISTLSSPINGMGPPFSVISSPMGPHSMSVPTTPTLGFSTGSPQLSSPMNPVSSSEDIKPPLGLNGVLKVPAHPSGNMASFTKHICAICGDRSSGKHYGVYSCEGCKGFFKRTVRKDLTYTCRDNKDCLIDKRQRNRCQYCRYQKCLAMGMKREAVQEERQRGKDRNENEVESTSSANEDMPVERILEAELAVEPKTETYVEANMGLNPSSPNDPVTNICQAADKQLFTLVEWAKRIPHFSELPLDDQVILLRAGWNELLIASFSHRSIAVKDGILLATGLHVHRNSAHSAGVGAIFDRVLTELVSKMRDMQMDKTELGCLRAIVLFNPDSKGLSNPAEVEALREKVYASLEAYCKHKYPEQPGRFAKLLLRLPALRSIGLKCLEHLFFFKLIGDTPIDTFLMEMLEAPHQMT

C[Si](C)(CCCN)O[Si](C)(C)CCCN
inactive: Potency [1] | Potency [2] | Potency [3] | Potency [4] | Potency [5] | Potency [6] | Potency [7] | Potency [8] | Potency [9] | Potency [10] | Potency [11] | Potency [12] | Potency [13]

CCCOC(C(=O)OC1CCN(C)CC1)(c1ccccc1)c1ccccc1
active: Potency [7] 13.3 µM
inactive: Potency [1] | Potency [2] | Potency [3] | Potency [4] | Potency [5] | Potency [6] | Potency [14] | Potency [11] | Potency [13]

Cc1cccc(C)c1OCC(=O)N[C@@H](Cc1ccccc1)[C@@H](O)C[C@H](Cc1ccccc1)NC(=O)[C@H](C(C)C)N1CCCNC1=O
active: Potency [3] 19 µM | Potency [7] 29.8 µM | Potency [10] 23.9 µM
inactive: Potency [1] | Potency [2] | Potency [4] | Potency [5] | Potency [6] | Potency [8] | Potency [11] | Potency [12] | Potency [13]

Cc1ccccc1S(=O)(=O)O
inactive: Potency [1] | Potency [2] | Potency [3] | Potency [4] | Potency [5] | Potency [6] | Potency [7] | Potency [8] | Potency [9] | Potency [10] | Potency [11] | Potency [12] | Potency [13]

CN1CCC(N(Cc2cccs2)c2ccccc2)CC1
inactive: Potency [2] | Potency [3] | Potency [4] | Potency [5] | Potency [6] | Potency [7] | Potency [14] | Potency [11]
active: Potency [1] 33.5 µM

CN1CCN(C(c2ccccc2)c2ccccc2)CC1
inactive: Potency [1] | Potency [2] | Potency [3] | Potency [4] | Potency [5] | Potency [6] | Potency [7] | Potency [9] | Potency [10] | Potency [11]

CN(C)c1ccc(/C=C/c2ccc([N+](=O)[O-])cc2)cc1
active: Potency [13] 0.219 µM
inactive: activity change, negative = cytotoxicity [1] -5.5% [at 5.95 µM] | viability change, negative = cytotoxic [2] 7.13% [at 6.95 µM] | activity, negative = cytotoxic [3] -0.218% [at 6.95 µM] | activation [4] -8.84% [at 6.95 µM] | activity change, negative = cytotoxicity [5] 15.7% [at 6.95 µM] | activity, negative = cytotoxicity [6] 1.18% [at 8.39 µM] | activity change, negative = inhibition [7] 127% [at 8.39 µM] | activation [8] -11.3% [at 6.97 µM] | activation [9] -7.68% [at 6.98 µM] | activity change, negative = cytotoxicity [10] -5.22% [at 6.97 µM] | activity change, negative = cytotoxicity [11] -0.286% [at 8.39 µM] | activity, negative = inhibition [12] 84.6% [at 8.39 µM]

CCOC(=O)C(O)c1ccccc1 (stereo not drawn)
inactive: Potency [1] | Potency [2] | Potency [3] | Potency [4] | Potency [5] | Potency [6] | Potency [7] | Potency [8] | Potency [9] | Potency [11] | Potency [12] | Potency [13]

CCCCC/C=C\C/C=C\CCCCCCCC(=O)NC(C)c1ccccc1 (stereo not drawn)
inactive: Potency [1] | Potency [2] | Potency [3] | Potency [4] | Potency [5] | Potency [6] | Potency [7] | Potency [8] | Potency [10] | Potency [11] | Potency [12] | Potency [13]

CCCCCCCC#N
inactive: Potency [2] | Potency [3] | Potency [4] | Potency [5] | Potency [6] | Potency [7] | Potency [14] | Potency [11]

CCOC(=O)NCCOc1ccc(Oc2ccccc2)cc1
inactive: Potency [1] | Potency [2] | Potency [3] | Potency [4] | Potency [5] | Potency [6] | Potency [14] | Potency [11] | Potency [12]
active: Potency [7] 43.3 µM

O=C(OCCCCCCOC(=O)c1ccccc1)c1ccccc1
inactive: Potency [2] | Potency [3] | Potency [4] | Potency [5] | Potency [6] | Potency [7] | Potency [14] | Potency [11] | Potency [12]
active: Potency [1] 43.6 µM

CCC(C)(C)CC
inactive: Potency [2] | Potency [3] | Potency [4] | Potency [5] | Potency [6] | Potency [7] | Potency [9] | Potency [10] | Potency [11] | Potency [12]

Cc1cccc(Nc2ccccc2)c1
inactive: Potency [1] | Potency [2] | Potency [3] | Potency [4] | Potency [5] | Potency [6] | Potency [7] | Potency [10] | Potency [11] | Potency [12]

CCC(Cl)CCC(Cl)C(Cl)CC(Cl)C(Cl)C(Cl)CCl (stereo not drawn)
inactive: Potency [2] | Potency [3] | Potency [4] | Potency [5] | Potency [6] | Potency [7] | Potency [9] | Potency [10] | Potency [11] | Potency [12]

CCCCC
inactive: Potency [1] | Potency [3] | Potency [4] | Potency [5] | Potency [6] | Potency [7] | Potency [8] | Potency [9] | Potency [10] | Potency [11] | Potency [12] | Potency [13]

C#CCN(C)CCCOc1ccc(Cl)cc1Cl
inactive: Potency [1] | Potency [2] | Potency [3] | Potency [4] | Potency [5] | Potency [6] | Potency [7] | Potency [8] | Potency [9] | Potency [10] | Potency [11] | Potency [12] | outcome [15] | outcome [16]
